# In article PMC7862700, “An all-to-all approach to the identification of sequence-specific readers for epigenetic DNA modifications on cytosine”:
# Key:
# Experiment in all cases: DAPPL (digital affinity profiling via proximity ligation, sequencing); 10 mM Tris-HCl pH 7.5, 50 mM NaCl, 1 mM DTT, 4% glycerol, room temperature, 30 min; GST-TFs on glutathione beads, 16-mer random dsDNA library, 0.1% formaldehyde crosslink after washing; high values mean tight binding
# [1] = target: T1, FLI1 (Homo sapiens, UniProt Q01543 1-452); details: protein: recombinant; tags: N-terminal GST; dsDNA, one strand shown
# T1 sequence: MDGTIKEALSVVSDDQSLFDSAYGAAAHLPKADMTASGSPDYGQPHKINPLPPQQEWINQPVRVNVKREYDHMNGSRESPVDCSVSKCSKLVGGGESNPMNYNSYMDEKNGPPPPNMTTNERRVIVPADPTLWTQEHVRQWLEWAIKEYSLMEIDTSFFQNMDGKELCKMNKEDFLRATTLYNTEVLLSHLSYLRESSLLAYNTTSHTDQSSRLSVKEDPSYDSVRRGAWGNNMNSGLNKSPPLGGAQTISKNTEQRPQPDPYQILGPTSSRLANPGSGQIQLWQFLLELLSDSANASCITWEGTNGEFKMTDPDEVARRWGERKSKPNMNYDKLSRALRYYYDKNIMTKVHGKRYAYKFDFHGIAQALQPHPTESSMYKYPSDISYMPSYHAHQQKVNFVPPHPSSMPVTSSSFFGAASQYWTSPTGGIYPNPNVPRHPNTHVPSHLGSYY
# How it was run: (§1)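 Yeast served to express human transcription factors as GST fusions, which were then captured on glutathione beads and labelled with DNA barcodes. Pooled with a tag-only sample, they were incubated with 200 nmole of a 16-mer random double-stranded DNA library for 30 min at room temperature in Tris/NaCl/DTT/glycerol buffer, washed, crosslinked with 0.1% formaldehyde, ligated by proximity, amplified by PCR and sequenced. Dividing each hexamer's read frequency for a factor by its frequency for the tag-only sample gives the binding signal.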
# [2] = target: T2, GABPA (Homo sapiens, UniProt Q06546 1-454); details: protein: recombinant; tags: N-terminal GST; dsDNA, one strand shown
# T2 sequence: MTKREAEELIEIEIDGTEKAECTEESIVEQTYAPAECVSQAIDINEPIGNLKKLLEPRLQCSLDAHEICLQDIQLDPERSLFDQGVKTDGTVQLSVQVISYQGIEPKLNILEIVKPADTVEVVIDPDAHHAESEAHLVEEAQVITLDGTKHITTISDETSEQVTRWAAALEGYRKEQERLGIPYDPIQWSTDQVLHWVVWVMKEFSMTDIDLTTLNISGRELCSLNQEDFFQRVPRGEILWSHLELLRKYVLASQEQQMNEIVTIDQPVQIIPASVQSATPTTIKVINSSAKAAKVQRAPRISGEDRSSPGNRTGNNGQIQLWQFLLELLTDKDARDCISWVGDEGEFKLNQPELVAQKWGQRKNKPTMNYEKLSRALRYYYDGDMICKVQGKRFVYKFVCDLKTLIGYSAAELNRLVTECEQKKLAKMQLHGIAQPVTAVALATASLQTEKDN
# How it was run: as §1
# [3] = target: T3, ERG (Homo sapiens, UniProt P11308 1-479); details: protein: recombinant; tags: N-terminal GST; dsDNA, one strand shown
# T3 sequence: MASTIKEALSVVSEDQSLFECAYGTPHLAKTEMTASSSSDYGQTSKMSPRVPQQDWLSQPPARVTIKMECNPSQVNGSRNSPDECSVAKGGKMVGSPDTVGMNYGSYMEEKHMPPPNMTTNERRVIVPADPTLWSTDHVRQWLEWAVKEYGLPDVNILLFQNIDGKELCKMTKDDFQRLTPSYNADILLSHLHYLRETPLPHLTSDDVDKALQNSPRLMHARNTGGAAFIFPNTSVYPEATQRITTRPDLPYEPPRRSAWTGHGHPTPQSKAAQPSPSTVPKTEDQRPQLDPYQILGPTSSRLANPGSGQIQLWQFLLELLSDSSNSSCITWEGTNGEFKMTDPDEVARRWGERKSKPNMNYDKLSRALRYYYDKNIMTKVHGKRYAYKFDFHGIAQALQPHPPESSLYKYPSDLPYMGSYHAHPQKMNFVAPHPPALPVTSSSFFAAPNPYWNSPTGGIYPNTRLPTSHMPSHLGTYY
# How it was run: as §1
# [4] = target: ELF1 (Homo sapiens, UniProt P32519 1-619); details: protein: recombinant; tags: N-terminal GST; dsDNA, one strand shown
# How it was run: as §1
# [5] = target: T4, EHF (Homo sapiens, UniProt Q9NZC4 1-300); details: protein: recombinant; tags: N-terminal GST; dsDNA, one strand shown
# T4 sequence: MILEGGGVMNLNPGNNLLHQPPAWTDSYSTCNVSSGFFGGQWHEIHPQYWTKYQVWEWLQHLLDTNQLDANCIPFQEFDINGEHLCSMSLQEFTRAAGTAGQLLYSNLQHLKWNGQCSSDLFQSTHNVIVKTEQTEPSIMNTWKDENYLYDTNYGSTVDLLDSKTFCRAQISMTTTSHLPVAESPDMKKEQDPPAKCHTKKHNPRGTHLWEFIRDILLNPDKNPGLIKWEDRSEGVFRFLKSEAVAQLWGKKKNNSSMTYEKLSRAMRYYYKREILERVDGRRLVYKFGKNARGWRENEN
# How it was run: as §1
# [6] = target: SPI1 (Homo sapiens, UniProt P17947 1-270); details: protein: recombinant; tags: N-terminal GST; dsDNA, one strand shown
# How it was run: as §1
# [7] = target: SPIB (Homo sapiens, UniProt Q01892 1-262); details: protein: recombinant; tags: N-terminal GST; dsDNA, one strand shown
# How it was run: as §1
# [8] = target: T5, FEV (Homo sapiens, UniProt Q99581 1-238); details: protein: recombinant; tags: N-terminal GST; dsDNA, one strand shown
# T5 sequence: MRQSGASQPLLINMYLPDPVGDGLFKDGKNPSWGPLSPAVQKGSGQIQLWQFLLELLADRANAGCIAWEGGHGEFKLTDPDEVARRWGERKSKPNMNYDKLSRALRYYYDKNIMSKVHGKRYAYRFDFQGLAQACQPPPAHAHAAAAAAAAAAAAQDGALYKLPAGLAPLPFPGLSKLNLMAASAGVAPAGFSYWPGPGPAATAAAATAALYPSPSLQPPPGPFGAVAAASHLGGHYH
# How it was run: as §1
# [9] = target: ETV5 (Homo sapiens, UniProt P41161 1-510); details: protein: recombinant; tags: N-terminal GST; dsDNA, one strand shown
# How it was run: as §1
# [10] = target: HSF1 (Homo sapiens, UniProt Q00613 1-529); details: protein: recombinant; tags: N-terminal GST; chain copies: 3; dsDNA, one strand shown
# How it was run: as §1
# [11] = target: T6, SPIC (Homo sapiens, UniProt Q8N5J4 1-248); details: protein: recombinant; tags: N-terminal GST; dsDNA, one strand shown
# T6 sequence: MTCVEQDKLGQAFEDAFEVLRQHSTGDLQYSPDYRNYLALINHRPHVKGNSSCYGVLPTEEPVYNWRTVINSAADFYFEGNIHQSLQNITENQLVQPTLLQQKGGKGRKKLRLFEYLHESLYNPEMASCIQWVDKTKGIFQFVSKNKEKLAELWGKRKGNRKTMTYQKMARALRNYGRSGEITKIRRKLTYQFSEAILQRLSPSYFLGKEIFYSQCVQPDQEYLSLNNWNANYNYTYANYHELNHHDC
# How it was run: as §1
# [12] = target: ELF4 (Homo sapiens, UniProt Q99607 1-663); details: protein: recombinant; tags: N-terminal GST; dsDNA, one strand shown
# How it was run: as §1
# [13] = target: T7, ELK4 (Homo sapiens, UniProt P28324-2 1-405); details: protein: recombinant; tags: N-terminal GST; dsDNA, one strand shown
# T7 sequence: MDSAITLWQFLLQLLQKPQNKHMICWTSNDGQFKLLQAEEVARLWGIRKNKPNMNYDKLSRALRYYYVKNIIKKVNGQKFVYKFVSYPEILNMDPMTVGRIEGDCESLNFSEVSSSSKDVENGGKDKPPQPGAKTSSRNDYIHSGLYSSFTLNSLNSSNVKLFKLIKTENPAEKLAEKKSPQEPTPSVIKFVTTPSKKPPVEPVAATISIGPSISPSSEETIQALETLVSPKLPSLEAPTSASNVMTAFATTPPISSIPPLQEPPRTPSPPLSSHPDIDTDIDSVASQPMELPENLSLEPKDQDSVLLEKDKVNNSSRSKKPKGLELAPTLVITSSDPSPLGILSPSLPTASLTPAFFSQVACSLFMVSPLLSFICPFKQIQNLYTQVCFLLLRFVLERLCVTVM
# How it was run: as §1
# [14] = target: T8, ETV2 (Homo sapiens, UniProt O00321 1-342); details: protein: recombinant; tags: N-terminal GST; dsDNA, one strand shown
# T8 sequence: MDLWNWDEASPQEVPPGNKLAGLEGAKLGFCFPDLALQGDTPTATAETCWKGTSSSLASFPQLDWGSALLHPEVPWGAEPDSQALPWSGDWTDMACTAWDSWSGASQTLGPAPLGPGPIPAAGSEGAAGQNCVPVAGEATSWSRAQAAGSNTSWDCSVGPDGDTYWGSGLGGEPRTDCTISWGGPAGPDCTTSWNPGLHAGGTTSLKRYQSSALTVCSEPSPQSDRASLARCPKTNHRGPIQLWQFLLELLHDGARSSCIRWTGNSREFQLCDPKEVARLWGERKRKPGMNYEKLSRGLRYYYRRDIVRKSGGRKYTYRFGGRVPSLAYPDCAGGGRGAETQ
# How it was run: as §1
# [15] = target: T9, ELF3 (Homo sapiens, UniProt P78545 1-371); details: protein: recombinant; tags: N-terminal GST; dsDNA, one strand shown
# T9 sequence: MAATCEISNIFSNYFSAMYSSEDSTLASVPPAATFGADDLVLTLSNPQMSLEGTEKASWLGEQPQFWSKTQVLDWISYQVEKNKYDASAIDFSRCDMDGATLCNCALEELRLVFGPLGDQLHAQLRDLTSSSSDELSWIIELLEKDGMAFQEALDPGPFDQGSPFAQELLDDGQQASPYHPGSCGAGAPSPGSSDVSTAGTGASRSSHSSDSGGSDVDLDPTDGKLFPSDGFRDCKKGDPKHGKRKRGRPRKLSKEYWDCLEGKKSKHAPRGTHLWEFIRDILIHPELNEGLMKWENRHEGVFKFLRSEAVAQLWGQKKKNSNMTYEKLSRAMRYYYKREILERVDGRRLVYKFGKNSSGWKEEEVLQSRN
# How it was run: as §1
# [16] = target: ETV1 (Homo sapiens, UniProt P50549 1-477); details: protein: recombinant; tags: N-terminal GST; dsDNA, one strand shown
# How it was run: as §1
# Sequence of ELF1 (P32519 whole entry): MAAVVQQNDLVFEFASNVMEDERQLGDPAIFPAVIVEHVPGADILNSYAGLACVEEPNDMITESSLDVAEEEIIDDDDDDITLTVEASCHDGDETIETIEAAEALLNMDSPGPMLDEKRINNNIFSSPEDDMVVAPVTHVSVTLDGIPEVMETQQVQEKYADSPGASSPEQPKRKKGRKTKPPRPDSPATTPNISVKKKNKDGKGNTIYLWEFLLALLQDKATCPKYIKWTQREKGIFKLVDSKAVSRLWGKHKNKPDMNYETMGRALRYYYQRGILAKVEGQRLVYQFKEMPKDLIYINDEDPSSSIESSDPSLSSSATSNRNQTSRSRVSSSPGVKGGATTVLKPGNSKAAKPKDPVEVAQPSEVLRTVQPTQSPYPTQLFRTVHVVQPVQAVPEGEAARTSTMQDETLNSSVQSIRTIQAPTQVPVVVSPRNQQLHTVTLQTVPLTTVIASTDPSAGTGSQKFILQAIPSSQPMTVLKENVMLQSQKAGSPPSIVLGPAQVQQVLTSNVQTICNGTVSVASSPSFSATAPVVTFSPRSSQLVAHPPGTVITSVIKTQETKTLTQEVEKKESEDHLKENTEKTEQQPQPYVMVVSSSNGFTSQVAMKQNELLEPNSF
# Sequence of ELF4 (Q99607 whole entry): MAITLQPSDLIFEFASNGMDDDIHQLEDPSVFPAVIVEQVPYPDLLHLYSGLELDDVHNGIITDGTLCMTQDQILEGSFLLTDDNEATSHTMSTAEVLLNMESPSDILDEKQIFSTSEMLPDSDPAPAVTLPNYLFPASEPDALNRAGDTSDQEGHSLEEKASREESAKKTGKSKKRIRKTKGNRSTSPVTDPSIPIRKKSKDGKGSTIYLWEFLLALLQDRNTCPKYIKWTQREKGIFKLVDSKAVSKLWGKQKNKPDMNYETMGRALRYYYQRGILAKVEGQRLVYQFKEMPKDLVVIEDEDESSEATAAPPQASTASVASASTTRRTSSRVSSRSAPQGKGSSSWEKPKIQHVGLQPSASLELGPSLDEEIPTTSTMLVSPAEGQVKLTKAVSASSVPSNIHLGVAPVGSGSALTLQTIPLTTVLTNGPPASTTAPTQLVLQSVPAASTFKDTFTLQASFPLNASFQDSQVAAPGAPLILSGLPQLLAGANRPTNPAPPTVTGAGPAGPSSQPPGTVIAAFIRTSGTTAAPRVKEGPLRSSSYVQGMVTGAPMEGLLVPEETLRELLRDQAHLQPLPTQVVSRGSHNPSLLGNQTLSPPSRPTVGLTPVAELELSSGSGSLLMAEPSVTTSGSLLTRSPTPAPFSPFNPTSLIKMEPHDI
# Sequence of HSF1 (Q00613 whole entry): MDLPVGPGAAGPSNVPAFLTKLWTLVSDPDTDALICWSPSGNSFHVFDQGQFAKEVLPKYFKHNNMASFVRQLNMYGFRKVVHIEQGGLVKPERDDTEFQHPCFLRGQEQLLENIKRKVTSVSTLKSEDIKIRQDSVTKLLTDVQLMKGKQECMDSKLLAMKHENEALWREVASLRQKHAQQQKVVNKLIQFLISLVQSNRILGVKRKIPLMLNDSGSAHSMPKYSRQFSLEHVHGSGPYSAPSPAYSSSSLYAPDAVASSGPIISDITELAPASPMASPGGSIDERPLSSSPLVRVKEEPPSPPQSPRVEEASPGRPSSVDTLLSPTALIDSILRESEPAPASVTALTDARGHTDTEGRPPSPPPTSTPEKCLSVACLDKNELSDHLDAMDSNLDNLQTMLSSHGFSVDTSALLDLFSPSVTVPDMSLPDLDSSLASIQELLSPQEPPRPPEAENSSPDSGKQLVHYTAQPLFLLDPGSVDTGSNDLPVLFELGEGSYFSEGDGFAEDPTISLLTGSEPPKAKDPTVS
# Sequence of SPIB (Q01892 whole entry): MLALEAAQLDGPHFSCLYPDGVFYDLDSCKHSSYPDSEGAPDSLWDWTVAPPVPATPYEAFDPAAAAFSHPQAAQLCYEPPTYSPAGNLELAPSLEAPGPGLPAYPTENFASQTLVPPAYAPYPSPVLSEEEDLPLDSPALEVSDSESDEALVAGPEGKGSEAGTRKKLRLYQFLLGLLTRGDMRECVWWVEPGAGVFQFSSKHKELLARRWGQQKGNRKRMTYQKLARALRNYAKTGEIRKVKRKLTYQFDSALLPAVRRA
# Sequence of ETV5 (P41161 whole entry): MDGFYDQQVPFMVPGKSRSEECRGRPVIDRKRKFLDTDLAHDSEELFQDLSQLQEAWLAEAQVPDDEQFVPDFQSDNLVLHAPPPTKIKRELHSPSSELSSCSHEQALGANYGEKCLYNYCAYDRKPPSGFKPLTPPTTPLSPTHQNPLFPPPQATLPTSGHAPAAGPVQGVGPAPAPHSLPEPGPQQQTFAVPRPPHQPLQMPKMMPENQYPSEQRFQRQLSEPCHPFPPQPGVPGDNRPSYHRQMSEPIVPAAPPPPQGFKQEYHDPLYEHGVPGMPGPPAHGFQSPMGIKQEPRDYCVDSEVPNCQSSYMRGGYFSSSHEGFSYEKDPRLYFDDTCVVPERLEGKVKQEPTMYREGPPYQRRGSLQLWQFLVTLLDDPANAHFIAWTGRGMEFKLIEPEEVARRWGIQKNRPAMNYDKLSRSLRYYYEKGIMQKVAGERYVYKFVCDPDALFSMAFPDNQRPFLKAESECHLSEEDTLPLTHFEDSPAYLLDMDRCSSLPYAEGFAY
# Sequence of ETV1 (P50549 whole entry): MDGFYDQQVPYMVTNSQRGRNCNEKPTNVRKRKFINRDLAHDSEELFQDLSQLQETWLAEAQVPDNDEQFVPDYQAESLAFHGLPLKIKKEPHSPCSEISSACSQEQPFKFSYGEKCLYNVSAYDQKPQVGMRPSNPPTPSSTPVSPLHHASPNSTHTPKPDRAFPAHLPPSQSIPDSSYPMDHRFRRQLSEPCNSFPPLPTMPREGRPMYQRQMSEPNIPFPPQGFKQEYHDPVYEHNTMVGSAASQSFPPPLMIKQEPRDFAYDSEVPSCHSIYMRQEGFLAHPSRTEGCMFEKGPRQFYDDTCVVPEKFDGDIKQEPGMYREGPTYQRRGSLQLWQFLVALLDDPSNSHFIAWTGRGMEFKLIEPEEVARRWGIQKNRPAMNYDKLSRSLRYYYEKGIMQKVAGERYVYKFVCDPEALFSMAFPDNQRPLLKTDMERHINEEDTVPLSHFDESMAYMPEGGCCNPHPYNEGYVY
sequence,measurement,setting,value
GAAAAC,binding signal,[1],"1.04 fold enrichment (6-mer frequency, TF over GST control)"
same,binding signal,[2],"1.05 fold enrichment (6-mer frequency, TF over GST control)"
same,binding signal,[3],"1.09 fold enrichment (6-mer frequency, TF over GST control)"
same,binding signal,[4],"1.06 fold enrichment (6-mer frequency, TF over GST control)"
same,binding signal,[5],"1.09 fold enrichment (6-mer frequency, TF over GST control)"
same,binding signal,[6],"1.07 fold enrichment (6-mer frequency, TF over GST control)"
same,binding signal,[7],"1 fold enrichment (6-mer frequency, TF over GST control)"
same,binding signal,[8],"1.08 fold enrichment (6-mer frequency, TF over GST control)"
same,binding signal,[9],"1.13 fold enrichment (6-mer frequency, TF over GST control)"
same,binding signal,[10],"1.08 fold enrichment (6-mer frequency, TF over GST control)"
same,binding signal,[11],"1.21 fold enrichment (6-mer frequency, TF over GST control)"
same,binding signal,[12],"1.12 fold enrichment (6-mer frequency, TF over GST control)"
same,binding signal,[13],"1.16 fold enrichment (6-mer frequency, TF over GST control)"
same,binding signal,[14],"1.04 fold enrichment (6-mer frequency, TF over GST control)"
same,binding signal,[15],"1.08 fold enrichment (6-mer frequency, TF over GST control)"
same,binding signal,[16],"1.13 fold enrichment (6-mer frequency, TF over GST control)"
